According to ChEMBL document CHEMBL3988442, “University of Dundee, Small-Polar-MMV Screening Library” (2021):
For some of these results: Potency and affinity values are given separately.

Assays:
Parameters in all cases: scale not given: direction of the effect not stated beside the values
[1] = target: Protein translocase subunit SecA (Escherichia coli (strain K12)) (UniProt P10408); experiment: Assay to Identify E. coli SecA ATPase Inhibitors; type: functional; conditions: 30 µM
[2] = target: T1, Ubiquitin-activating enzyme e1, putative (Leishmania donovani (strain BPK282A1)) (UniProt E9BSI1); experiment: Leishmania donovani Ubiquitin Activating Enzyme (LdE1); type: functional; conditions: 30 µM
T1 sequence (whole entry): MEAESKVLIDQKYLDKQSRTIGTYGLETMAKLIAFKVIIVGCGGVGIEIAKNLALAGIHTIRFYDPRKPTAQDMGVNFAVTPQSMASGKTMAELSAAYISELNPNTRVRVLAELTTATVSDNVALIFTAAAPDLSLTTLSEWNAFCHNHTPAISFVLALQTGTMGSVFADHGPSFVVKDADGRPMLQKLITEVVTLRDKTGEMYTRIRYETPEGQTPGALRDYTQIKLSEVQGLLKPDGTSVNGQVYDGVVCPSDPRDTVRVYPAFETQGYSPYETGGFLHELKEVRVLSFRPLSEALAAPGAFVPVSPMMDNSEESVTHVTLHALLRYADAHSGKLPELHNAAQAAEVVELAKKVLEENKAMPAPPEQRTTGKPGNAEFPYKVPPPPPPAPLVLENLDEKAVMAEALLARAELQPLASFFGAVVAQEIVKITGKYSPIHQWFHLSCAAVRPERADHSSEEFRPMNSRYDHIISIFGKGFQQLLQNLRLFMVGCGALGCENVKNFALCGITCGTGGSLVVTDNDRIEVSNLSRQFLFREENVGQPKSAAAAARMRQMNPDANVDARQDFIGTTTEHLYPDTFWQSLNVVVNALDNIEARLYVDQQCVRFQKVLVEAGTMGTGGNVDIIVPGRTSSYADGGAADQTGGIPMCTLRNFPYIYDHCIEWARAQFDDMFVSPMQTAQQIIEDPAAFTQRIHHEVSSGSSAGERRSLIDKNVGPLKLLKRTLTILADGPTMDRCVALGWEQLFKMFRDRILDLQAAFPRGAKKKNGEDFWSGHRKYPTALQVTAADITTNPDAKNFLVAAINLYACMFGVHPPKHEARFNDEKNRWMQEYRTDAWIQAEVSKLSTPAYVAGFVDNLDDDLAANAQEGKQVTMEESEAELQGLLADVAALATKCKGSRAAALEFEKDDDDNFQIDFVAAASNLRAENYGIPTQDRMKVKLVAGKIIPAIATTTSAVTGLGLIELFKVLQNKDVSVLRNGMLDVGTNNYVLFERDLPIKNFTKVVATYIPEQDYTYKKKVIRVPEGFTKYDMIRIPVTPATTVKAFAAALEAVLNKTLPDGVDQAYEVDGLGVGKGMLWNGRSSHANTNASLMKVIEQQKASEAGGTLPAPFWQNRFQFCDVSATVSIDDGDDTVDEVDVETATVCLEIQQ

[3] = target: AMP-activated protein kinase, AMPK (Homo sapiens) (UniProt P54646+O43741+P54619+Q9UGJ0+Q9Y478+Q13131+Q9UGI9); experiment: AMP-dependent Kinase enzyme assay. An in vitro enzyme assay that detects ADP turnover that is directly proportional to AMPK activity. This uses naive AMPK that is activated during the assay with MK-8722; type: functional; conditions: 30 µM
[4] = target: Sialic acid-binding Ig-like lectin 9 (Homo sapiens) (UniProt Q9Y336); experiment: Hs-Siglec9 ALPHAscreen SOP 20170721; conditions: 10 µM
[5] = test system: Trypanosoma cruzi; experiment: Trypanosoma cruzi phosphomannomutase and mannose-1-phosphate guanylyltransferase assay; type: functional; conditions: 10 µM
[6] = target: T2, Arginase-2, mitochondrial (Homo sapiens) (UniProt P78540); experiment: in vitro enzyme assay to detect the production of urea directly proportional to the activity of Arginase II; type: functional; conditions: 33.3 µM; further: in the data most compounds retested in dose-response had high values
T2 sequence (whole entry): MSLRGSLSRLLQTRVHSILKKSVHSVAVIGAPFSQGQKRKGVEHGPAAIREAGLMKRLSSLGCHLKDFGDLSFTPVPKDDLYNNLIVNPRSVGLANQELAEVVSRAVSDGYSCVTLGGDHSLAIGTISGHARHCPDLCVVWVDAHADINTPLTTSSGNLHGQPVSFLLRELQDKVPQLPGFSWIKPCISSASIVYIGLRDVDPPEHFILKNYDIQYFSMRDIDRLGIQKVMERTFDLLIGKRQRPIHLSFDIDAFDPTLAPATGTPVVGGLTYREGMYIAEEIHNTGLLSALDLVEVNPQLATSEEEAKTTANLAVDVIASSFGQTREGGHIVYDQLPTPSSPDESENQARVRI

[7] = target: T3, Proteasome subunit beta (Trypanosoma cruzi) (UniProt O96673); experiment: Trypanosoma cruzi proteasome chymotrypsin-like activity (TcProtChymo) assay.; further: in the data most compounds retested in dose-response had high values; type: functional; conditions: 9.37 µM
T3 sequence (whole entry): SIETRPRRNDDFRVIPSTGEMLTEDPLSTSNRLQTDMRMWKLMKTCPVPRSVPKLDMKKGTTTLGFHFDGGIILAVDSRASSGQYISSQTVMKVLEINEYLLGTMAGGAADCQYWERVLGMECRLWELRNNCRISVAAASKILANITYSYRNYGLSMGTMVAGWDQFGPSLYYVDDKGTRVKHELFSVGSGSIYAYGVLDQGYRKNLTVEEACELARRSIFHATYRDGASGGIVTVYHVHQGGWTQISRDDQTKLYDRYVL

[8] = species on record: Homo sapiens; experiment: To identify inhibition of the IFN signalling (Jak-Stat) pathway via expression of an eGFP reporter gene under the control of an IFN-stimulated response element (ISRE) containing MxA promoter.; type: functional; conditions: 30 µM
[9] = target: T4, Tyrosyl-tRNA synthetase, putative (Trypanosoma cruzi (strain CL Brener)) (UniProt Q4DSP6); experiment: Trypanosoma cruzi tyrosyl tRNA synthetase (TcYRS) _High Tyrosine SOP; type: functional; conditions: 30 µM; further: in the data most compounds retested in dose-response had high values
T4 sequence (whole entry): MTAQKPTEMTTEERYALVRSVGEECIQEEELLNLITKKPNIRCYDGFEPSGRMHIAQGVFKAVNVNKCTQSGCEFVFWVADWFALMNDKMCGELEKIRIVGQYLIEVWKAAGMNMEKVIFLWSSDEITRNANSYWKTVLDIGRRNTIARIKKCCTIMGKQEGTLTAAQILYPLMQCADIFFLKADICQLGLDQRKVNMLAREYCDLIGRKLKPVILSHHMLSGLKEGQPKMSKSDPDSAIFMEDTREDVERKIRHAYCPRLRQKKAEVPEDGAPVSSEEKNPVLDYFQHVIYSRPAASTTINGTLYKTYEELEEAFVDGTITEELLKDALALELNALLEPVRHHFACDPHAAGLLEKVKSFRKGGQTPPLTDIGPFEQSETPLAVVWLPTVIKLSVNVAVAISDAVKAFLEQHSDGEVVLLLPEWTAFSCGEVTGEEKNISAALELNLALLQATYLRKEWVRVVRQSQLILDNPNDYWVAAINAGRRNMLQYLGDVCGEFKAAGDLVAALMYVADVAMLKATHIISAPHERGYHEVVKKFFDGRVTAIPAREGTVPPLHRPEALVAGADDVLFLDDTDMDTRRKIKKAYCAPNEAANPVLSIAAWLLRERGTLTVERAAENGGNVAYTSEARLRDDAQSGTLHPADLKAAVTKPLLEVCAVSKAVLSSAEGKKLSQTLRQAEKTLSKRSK

[10] = target: T4, Tyrosyl-tRNA synthetase, putative (Trypanosoma cruzi (strain CL Brener)); experiment: Trypanosoma cruzi tyrosyl tRNA synthetase (TcYRS) SOP; type: functional; conditions: 30 µM
[11] = target: Chromo domain-containing protein 1 (Saccharomyces cerevisiae (strain ATCC 204508 / S288c) (Baker's yeast)) (UniProt P32657); experiment: ScCHD-1 Enzyme Inhibition Assay; type: functional; conditions: 30 µM; further: in the data most compounds retested in dose-response had high values
Sequence of Chromo domain-containing protein 1 (Saccharomyces cerevisiae (strain ATCC 204508 / S288c) (Baker's yeast)) (P32657 whole entry, the tested form may be a part): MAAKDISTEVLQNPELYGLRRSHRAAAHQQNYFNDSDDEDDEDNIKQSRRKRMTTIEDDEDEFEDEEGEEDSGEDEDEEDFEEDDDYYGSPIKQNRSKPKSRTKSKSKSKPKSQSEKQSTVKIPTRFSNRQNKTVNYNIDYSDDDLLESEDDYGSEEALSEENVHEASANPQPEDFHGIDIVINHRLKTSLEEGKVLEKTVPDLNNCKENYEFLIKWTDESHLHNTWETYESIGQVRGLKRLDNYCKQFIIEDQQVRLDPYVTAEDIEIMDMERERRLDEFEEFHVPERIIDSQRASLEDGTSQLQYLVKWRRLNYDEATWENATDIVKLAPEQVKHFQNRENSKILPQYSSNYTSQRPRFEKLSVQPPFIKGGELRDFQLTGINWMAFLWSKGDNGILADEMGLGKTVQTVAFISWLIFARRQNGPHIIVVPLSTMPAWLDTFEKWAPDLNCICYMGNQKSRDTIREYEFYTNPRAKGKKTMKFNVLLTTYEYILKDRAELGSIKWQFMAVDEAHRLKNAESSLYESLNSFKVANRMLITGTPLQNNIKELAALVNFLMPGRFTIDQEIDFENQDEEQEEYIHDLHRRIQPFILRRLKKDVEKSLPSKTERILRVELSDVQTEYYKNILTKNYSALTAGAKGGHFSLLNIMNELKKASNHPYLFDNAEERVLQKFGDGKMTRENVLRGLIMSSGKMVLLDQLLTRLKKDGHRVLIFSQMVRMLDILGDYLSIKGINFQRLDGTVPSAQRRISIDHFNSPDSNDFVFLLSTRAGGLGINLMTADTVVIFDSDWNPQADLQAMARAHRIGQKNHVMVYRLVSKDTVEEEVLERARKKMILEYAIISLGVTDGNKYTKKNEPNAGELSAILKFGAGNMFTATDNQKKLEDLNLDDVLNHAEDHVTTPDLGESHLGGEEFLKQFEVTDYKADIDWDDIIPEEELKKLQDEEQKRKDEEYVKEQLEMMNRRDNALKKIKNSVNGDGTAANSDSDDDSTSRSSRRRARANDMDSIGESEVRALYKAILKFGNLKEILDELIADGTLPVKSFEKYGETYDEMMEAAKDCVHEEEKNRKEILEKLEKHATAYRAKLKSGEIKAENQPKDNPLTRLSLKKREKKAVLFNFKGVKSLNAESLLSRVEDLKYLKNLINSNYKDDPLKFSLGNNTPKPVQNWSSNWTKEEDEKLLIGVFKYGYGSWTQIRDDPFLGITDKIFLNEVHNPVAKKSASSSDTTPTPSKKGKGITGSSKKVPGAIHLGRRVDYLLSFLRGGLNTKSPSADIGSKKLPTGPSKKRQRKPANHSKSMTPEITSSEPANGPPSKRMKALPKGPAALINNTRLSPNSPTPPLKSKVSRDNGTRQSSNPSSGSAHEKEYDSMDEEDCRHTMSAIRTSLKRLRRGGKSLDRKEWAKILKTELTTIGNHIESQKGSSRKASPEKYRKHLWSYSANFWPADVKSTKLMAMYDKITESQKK

Sequence of Sialic acid-binding Ig-like lectin 9 (Homo sapiens) (Q9Y336 whole entry): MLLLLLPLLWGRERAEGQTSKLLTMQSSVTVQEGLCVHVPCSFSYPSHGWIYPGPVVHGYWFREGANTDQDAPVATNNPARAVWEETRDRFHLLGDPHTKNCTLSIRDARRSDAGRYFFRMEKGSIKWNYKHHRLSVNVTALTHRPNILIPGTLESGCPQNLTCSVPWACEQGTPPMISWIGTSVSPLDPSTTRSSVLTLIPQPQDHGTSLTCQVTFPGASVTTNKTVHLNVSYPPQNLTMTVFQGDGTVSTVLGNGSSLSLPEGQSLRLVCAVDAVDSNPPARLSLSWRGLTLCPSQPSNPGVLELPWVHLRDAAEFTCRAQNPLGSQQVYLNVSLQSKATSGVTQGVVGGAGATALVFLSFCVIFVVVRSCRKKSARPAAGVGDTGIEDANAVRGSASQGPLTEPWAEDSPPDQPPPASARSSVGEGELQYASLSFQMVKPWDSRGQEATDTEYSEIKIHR
Sequence of Protein translocase subunit SecA (Escherichia coli (strain K12)) (P10408 whole entry): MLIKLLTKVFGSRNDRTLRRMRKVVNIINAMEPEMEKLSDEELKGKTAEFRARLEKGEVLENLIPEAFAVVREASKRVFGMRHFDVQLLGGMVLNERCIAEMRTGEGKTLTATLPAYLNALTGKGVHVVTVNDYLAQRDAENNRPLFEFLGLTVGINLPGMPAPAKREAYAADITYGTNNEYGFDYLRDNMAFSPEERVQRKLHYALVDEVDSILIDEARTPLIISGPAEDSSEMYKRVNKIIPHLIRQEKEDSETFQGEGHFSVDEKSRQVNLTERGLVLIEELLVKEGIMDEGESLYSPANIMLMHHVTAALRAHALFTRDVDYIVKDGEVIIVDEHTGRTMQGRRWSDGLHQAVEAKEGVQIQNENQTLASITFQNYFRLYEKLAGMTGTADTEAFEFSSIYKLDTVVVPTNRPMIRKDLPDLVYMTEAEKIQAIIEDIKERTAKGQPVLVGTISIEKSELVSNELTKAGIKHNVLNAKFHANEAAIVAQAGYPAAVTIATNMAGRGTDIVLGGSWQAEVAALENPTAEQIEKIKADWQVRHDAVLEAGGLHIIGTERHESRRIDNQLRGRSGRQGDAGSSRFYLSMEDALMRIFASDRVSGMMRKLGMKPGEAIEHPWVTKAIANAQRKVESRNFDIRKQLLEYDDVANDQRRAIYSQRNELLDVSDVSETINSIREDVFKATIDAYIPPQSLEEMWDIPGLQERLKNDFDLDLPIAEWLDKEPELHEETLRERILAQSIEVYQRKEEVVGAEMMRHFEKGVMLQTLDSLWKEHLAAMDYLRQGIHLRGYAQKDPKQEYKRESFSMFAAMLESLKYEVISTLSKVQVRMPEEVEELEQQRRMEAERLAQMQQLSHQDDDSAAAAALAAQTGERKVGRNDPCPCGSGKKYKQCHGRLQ

SMILES | Percent Effect [1] | Percent Effect [2] | Percent Effect [3] | Percent Effect [4] | Percent Effect [5] | Percent Effect [6] | Percent Effect [7] | Percent Effect [8] | Percent Effect [9] | Percent Effect [10] | Percent Effect [11]
Cc1cc(C)n(CC2CCCCN2Cc2cscn2)n1 (configuration not stated) | -3.65% | 13% | -3.15% | 14.9% | -1.27% | 4.42% | 7.52% | 12.4% | 7.62% | 11.8% | -10.8%
c1ccc(N2CCCC3(COCCN(c4nccs4)C3)C2)nc1 (configuration not stated) | 0.192% | 0% | -5.45% | 16.4% | 11.7% | 0.399% | 16% | 31.6% | 16.7% | 23.5% | 10.7%
CCNC(=O)NC(=O)CSC(C)c1c(F)cccc1F (configuration not stated) | -5.95% | 2.67% | 1.21% | -3.31% | -5.55% | -4.17% | 22.3% | 10.5% | 0.546% | -1.24% | -6.68%
O=C1COC2(CCN(Cc3ccccn3)CC2)CN1CC1CC1 | 0.889% | 2.6% | 17.2% | 2.67% | -4.83% | -1.94% | -3.13% | 9.22% | 1.06% | 3.85% | -1.35%
Cc1cnn(CC2CCCCN2C(=O)CN(C)C2CC2)c1 (configuration not stated) | 0.161% | 26.6% | -0.801% | -3.2% | -0.103% | -1.94% | 16.8% | -1.15% | 6.25% | 15.2% | -24%
CCOc1ccc(NC(=O)CN2CCN(c3nccn3C)CC2)cc1 | 0.133% | 10.4% | 0.177% | -1.93% | 7.79% | -3.23% | 15.5% | -6.28% | 9.52% | 14.1% | -9%
O=C(Cn1cc(C(=O)O)ccc1=O)Nc1ccc(Cl)cc1F | -1.04% | 20% | -5.95% | 0.752% | 1.38% | -4.75% | 10.7% | 9.59% | 7.41% | 10.3% | -12%
COc1ccc(C(=O)NCCc2nnc3ccccn23)c(OC)c1 | -6.68% | 5.2% | 5.94% | -6.61% | -7.93% | -3.16% | 13.5% | 13% | 0% | 2.35% | -16.9%
CC(C)COC(C)C(=O)NCc1ccc(OC(C)C)nc1 (configuration not stated) | -1.41% | 15.6% | -0.374% | 1.85% | 2.84% | 1.9% | 11.1% | -12.7% | 8.57% | 25.9% | -24.5%
CCc1ccccc1C(=O)N1CCN(S(C)(=O)=O)[C@@H](C)C1 | 2.08% | 2.74% | 0.603% | 7.54% | 5.09% | 3.18% | 8.34% | -4.78% | 1.07% | 0% | -1.37%
CC(C)(C)N1CC(C(=O)N2CCN(CCc3ccccc3)CC2)CC1=O (configuration not stated) | -1.55% | 5.33% | -2.2% | 1.39% | -3.6% | 1.56% | 17.1% | 32.1% | 4.92% | 11.1% | -6.21%
O=C(NCCN1CCCCCC1=O)c1ccn(-c2ccc(F)cc2)n1 | 1.12% | 13.5% | -9.65% | -9.89% | -6.51% | 0% | 15.5% | 24.8% | 4.43% | 16.1% | -5.87%
O=C(c1nc(COc2ccc3c(c2)OCO3)no1)N1CCCC1 | -2.38% | 1.33% | -0.332% | 4.46% | -6.88% | -12.5% | 9.98% | 3.63% | 3.17% | 5.13% | -8.92%
Cc1cccc(NS(=O)(=O)c2cc(C(=O)O)oc2C)c1Cl | -6.42% | 0% | 0.702% | 9.91% | 6.18% | -4.27% | 0.338% | 3.85% | 1.94% | 9.76% | -7.97%
Cc1ncc(CNC2CCCN(Cc3noc(C4CC4)n3)C2)s1 (configuration not stated) | -0.948% | 10.5% | 2.18% | 8.33% | 3.01% | 2.3% | 10.2% | 8.96% | 7.35% | 19.5% | -8.72%
CN1C(=O)C(c2ccccc2)CC12CCN(CCOCCO)CC2 (configuration not stated) | 1.44% | 10.7% | -6.48% | 0.314% | -9.64% | 3.12% | 19.2% | 15.2% | 3.83% | -8.64% | -5.07%
CCCNC(=O)Cn1nc(C(C)C)c2cnn(C(C)(C)C)c2c1=O | -3.37% | 5.48% | -13.9% | 4.27% | -0.392% | 2.27% | 16.1% | 5.42% | 8.6% | 15% | -5.95%
